# Laboratory results from PubChem BioAssay AID504577 (NMMLSC, 2011).
# Screen size: about 350,000 compounds; about 1,300 (0.37%) were called active. Many of the other results were omitted from the sample, so actives are more common in it than they were. Values without a mark were called inactive. Rule as the data show it: active = response mostly above about 7.3% (no sharp cut-off); inactive = mostly below about 5.4%.
# Assay: regulators of yeast V-ATPase proton pumping, primary screen, pHLuorin cytosolic pH fluorescence (AID 504577)
# Settings: S. cerevisiae, at 10 µM, active compounds read high
row,Compound,response
1,COC(=O)c1ccc(/C=C2/C(=O)Oc3ccccc32)cc1,-0.46%
2,CCSCc1nc(N)nc(NCCc2ccccc2)n1,-0.9%
3,COc1ccc(NC(=O)CSc2ncnc3[nH]ncc23)cc1,8.67%
4,O=C(COc1ncnc2c(Cl)cc(Cl)cc12)N1CCN(S(=O)(=O)c2ccccc2)CC1,2.02%
5,CCOC(=O)CC1COCCN1C(=O)c1cc(COc2ccc(F)c(F)c2)on1 (configuration not stated),0.12%
6,Cc1cc(=O)[nH]c(N/N=C/c2c(C)nn(-c3ccccc3Cl)c2Cl)n1,8.62% (active)
7,Cc1ccc(CC2S/C(=C(/C#N)C(=O)N3CCOCC3)N(c3ccccc3)C2=O)cc1 (configuration not stated),-0.15%
8,NS(=O)(=O)c1ccc(CCNC(=O)c2ccc([N+](=O)[O-])cc2[N+](=O)[O-])cc1,0.09%
9,Cc1cc(C(=O)Nc2nnc(C3CC3)s2)c(C)s1,3.66%
10,CCOc1ccc(C(=O)CCC(=O)NC2=NCCS2)cc1,13.1% (active)
11,Cc1cc(=O)[nH]c(SCc2ccc(Cl)cc2)n1,-0.98%
12,CC(C)c1ccc(OCC(O)CN2CCN(c3ccccn3)CC2)cc1 (configuration not stated),1.79%
13,CCCn1c(C(C)Nc2nc(-c3ccc(C)cc3)cs2)nc2cc(Cl)c(N3CCCCC3)cc21 (configuration not stated),-1.24%
14,CCOC(=O)C(C)n1cnc2c(nnn2-c2cccc(OC)c2)c1=O (configuration not stated),1.26%
15,O=C(CNC(=O)c1ccccc1Br)NNC(=O)c1cccs1,-0.51%
16,CC(C)(C)C(=O)COC(=O)c1cc(S(=O)(=O)N2CCCCC2)ccc1N1CCOCC1,5.71%
17,O=C(NC1CCN(Cc2ccccc2)CC1)c1ccc(Oc2cc(Cl)cc(Cl)c2)o1,0.98%
18,COc1ccc(OCCn2ccnc2C)cc1,1.9%
19,CCOc1nc(OCC)nc(-n2cc(-c3ccccc3)nn2)n1,0.96%
20,COc1cc(CN2CCCC(C(=O)c3ccc(SC)cc3)C2)cc(Cl)c1O (configuration not stated),13.8% (active)
21,COCCNc1cc(NCCOC)c([N+](=O)[O-])cc1[N+](=O)[O-],2.79%
22,CC1=NN(c2ccc(Cl)c(C(=O)O)c2)C(=O)/C1=C/c1ccc(-c2ccccc2[N+](=O)[O-])o1,240% (active)
23,COc1ccc(Cc2nnc(NC(=O)c3cc(OC)c(OC)c(OC)c3)s2)cc1OC,-0.03%

row,Compound,response
1,O=C(CN1CCC(O)(c2cccc(C(F)(F)F)c2)CC1)NCCc1ccccc1,0.05%
2,Cc1ccc(-n2nc(C)c(/C=N/NC(=O)c3cccs3)c2Cl)cc1,1.32%
3,CCC/C(C)=N\Nc1nc2c(c(=O)n(C)c(=O)n2C)n1C,-1.49%
4,COc1ccc(CC(=O)Nc2c3c(nn2-c2cccc(Cl)c2)CS(=O)C3)cc1 (configuration not stated),5.74%
5,CC(C)[C@@H](C(=O)O)N(Cc1cccc(CN([C@H](C(=O)O)C(C)C)S(C)(=O)=O)c1)S(C)(=O)=O,2.56%
6,CSCc1nnc(NC(=O)c2ccc(S(=O)(=O)N3CCCCC3C)cc2)o1 (configuration not stated),-2.27%
7,CC(=O)N1CCC(N(C(=O)Nc2ccc(Cl)cc2)C(C)C)CC1,12.3% (active)
8,O=C(Nc1ccc(S(=O)(=O)Nc2nccs2)cc1)c1cc(-c2ccncc2)nc2ccccc12,2.45%
9,COc1ccccc1CNC(=O)COC(=O)c1cccs1,-4.49%
10,Cc1cc(=O)n2nc(N3CCCC3C(=O)NCCCN3CC(C)CC(C)C3)sc2n1 (configuration not stated),-2.96%
11,COC(=O)C(C)n1cnc2c(nnn2-c2ccc(F)cc2)c1=O (configuration not stated),1.53%
12,COC(=O)c1sc2[nH]c(=S)n(N)c(=O)c2c1C,-1.69%
13,Cc1cc(-c2ccc(S(=O)(=O)N3CCc4ccccc4C3)s2)on1,-0.48%
14,CC(=O)C(CC(=O)N1CCCC1)C(=O)Nc1ccc(Cl)cc1 (configuration not stated),1.4%
15,NC(CSC1(c2ccccc2)c2ccccc2-c2ccccc21)C(=O)O (configuration not stated),-2.21%
16,O=C1Oc2ccccc2C(=O)/C1=C/c1ccccc1O,15.2% (active)
17,CC1CCCCN1S(=O)(=O)c1ccc(S(=O)(=O)N(CC(=O)Nc2ccccc2)Cc2cccs2)cc1 (configuration not stated),2.49%
18,C=C(C)CNc1cc(S(=O)(=O)N2CCOCC2)ccc1Oc1ccccc1,1.92%
19,Cc1cc(OC(=O)c2ccccc2)c([N+](=O)[O-])c(=O)[nH]1,11.5% (active)
20,CC(=O)Nc1cccc(C(=O)OCC(=O)Nc2nnc(-c3ccccc3)o2)c1,-2.25%
21,Cc1cccc2c1cnn2C(=O)CCC(=O)NC1CCCCC1,-0.13%
22,CC(=O)Nc1ccccc1C(=O)C(=O)Nc1ccc(F)cc1,1.43%
23,Cc1ccccc1NC(=O)N1CCCC1C(=O)NCc1ccccc1 (configuration not stated),-1.65%

row,Compound,response
1,Cc1c(Cl)cccc1NC(=O)[C@@]1(CC(=O)O)CC(/C=C/c2ccccc2)=NO1,-1.98%
2,COc1ccc(S(=O)(=O)N2CCC(C(=O)OCC(=O)c3ccccc3)CC2)cc1[N+](=O)[O-],-4.5%
3,CC(C)CCN1C(=O)c2ccc(C(=O)Nc3cccc(S(N)(=O)=O)c3)cc2C1=O,14.3% (active)
4,CCCOc1ccc(C2=CSC3=NCCN23)cc1Cl,-2.58%
5,C/C(=C/c1ccccc1)C(=O)N1CCN(c2ccccc2)CC1,1.8%
6,Nc1cc(N)nc(SCC(=O)Nc2cccc(S(=O)(=O)N3CCCCC3)c2)n1,5.46%
7,CCOC(=O)N1CCN(CC(=O)n2c(C)c(C)c3ccccc32)CC1,12.8% (active)
8,COC(=O)c1c(NC(=O)CN2CCN(S(=O)(=O)c3ccccc3[N+](=O)[O-])CC2)sc2c1CCC(C)C2 (configuration not stated),-0.77%
9,COc1ccc(N2CCN(C(=O)/C(C#N)=C/c3ccccc3)CC2)cc1,24.1% (active)
10,Fc1ccccc1Cc1ccc(Cl)nn1,-1.91%
11,O=C(COC(=O)c1ccccc1Br)Nc1nnc(-c2ccccc2)o1,10.2% (active)
12,CN(CC(=O)NCC(c1ccccc1)N1CCCC1)S(=O)(=O)c1ccc(Cl)cc1 (configuration not stated),-3.93%
13,CNN/C(N=Cc1ccc([N+](=O)[O-])s1)=N\S(=O)(=O)c1cc(C)c(Cl)cc1SCc1ccccc1,1.05%
14,COc1ccc(/C=N/NC(=O)c2cccc(C(F)(F)F)c2)cc1,13.1% (active)
15,CCCSc1ccc([C@H]2N[C@@](Cc3ccccc3)(C(=O)OC)[C@H]3C(=O)N(C)C(=O)[C@@H]23)cc1,-2.76%
16,OC(COc1ccccc1)CN1CCN(c2cccc(Cl)c2)CC1 (configuration not stated),-2.02%
17,COc1ccc2nc(N3CCN(C(=O)c4ccc([N+](=O)[O-])o4)CC3)sc2c1,27.1% (active)
18,CSc1nc2ccccc2cc1/C=C(\C#N)c1ccc(Cl)cc1Cl,-2.01%
19,O=C(CNC(=O)c1cc(S(=O)(=O)N2CCOCC2)ccc1N1CCCC1)Nc1ccc(F)c(F)c1,-1.89%
20,Nn1c(SCc2ccccc2)nnc1C1CCCCC1,-2.46%
21,O=C(NCC1CCCCC1)c1cc(S(=O)(=O)N2CCCCC2)ccc1N1CCOCC1,11.1% (active)
22,CCc1ccc(CNC(=O)CCc2nc(-c3cccs3)no2)cc1,10.8% (active)
23,O=C(Nc1ccncc1)c1cc(-c2ccccn2)nc2ccc(Br)cc12,0.9%

row,Compound,response
1,O=C1NC(c2ccc(-c3ccccc3[N+](=O)[O-])o2)C(C(=O)c2ccc(Cl)cc2)C(O)(C(F)(F)F)N1 (configuration not stated),-0.4%
2,C/C(N)=C(/C#N)C(=O)COC(=O)C1=NN(c2ccccc2)C(=O)CC1,1.14%
3,CC(CNC(=O)c1ccc(N)cc1)NC(=O)c1ccc(N)cc1 (configuration not stated),-1.34%
4,O=C(CC(n1cncn1)C(Cl)(Cl)Cl)c1ccc([N+](=O)[O-])cc1 (configuration not stated),4.51%
5,Cc1cc(C(C)(C)C)cc(S(=O)(=O)Nc2ccc(C(=O)O)cc2)c1C,-1.72%
6,Cc1scc(C(=O)NNC(=S)NCc2ccccc2)c1C,1.7%
7,O=C(O)CC12CC3CC(C1)CC(n1ncc(NCc4ccc(F)cc4)c(Cl)c1=O)(C3)C2,1.78%
8,COc1ccccc1C(=O)NCC(=O)OCC(=O)Nc1nnc(-c2ccccc2)o1,-1.03%
9,Cc1cc(=O)c2ccc(NC(=O)c3ccccc3)cc2[nH]1,8.54% (active)
10,CN1CCNC(=O)C1CC(=O)NCCC1=CCCCC1 (configuration not stated),1.15%
11,CC1(c2nnc(-c3ccncc3)o2)CC(c2cccnc2)=NO1 (configuration not stated),0.16%
12,O=C(C1=C[C@H](C2CC2)C[C@H](OCc2ccc(CO)cc2)O1)N1CCN(Cc2ccccc2)CC1,10.9% (active)
13,Cc1ccc(C)c(NC(=O)CN(C)C(=O)COc2ccc3ccccc3c2)c1,0.04%
14,COc1ccc(Cl)cc1N(CC(=O)N1CCCCC1)S(C)(=O)=O,0.69%
15,Cc1occc1C(=O)Nc1nnc(C2CCCCC2)s1,10% (active)
16,O=C(C1=C[C@H](c2ccc(C(F)(F)F)cc2)C[C@H](OCc2ccc(CO)cc2)O1)N1CCN(Cc2ccccc2)CC1,3.16%
17,COc1ccc(/C=C2/C(=O)N(c3ccccc3)N=C2C)c(OC)c1,-0.07%
18,O=C(C1=C[C@H](c2coc3ccccc3c2=O)C[C@H](OCc2ccc(CO)cc2)O1)N1CCN(Cc2ccccc2)CC1,2.61%
19,O=C1CC(c2ccccc2)C(=O)N1c1cccc(O)c1 (configuration not stated),-0.89%
20,O=C1C=C(c2ccc(Cl)cc2)C(=O)N1Nc1ccccc1,11.6% (active)
21,Cc1ccc(NC(=O)NC(=O)c2ccccc2)cc1F,-0.67%
22,c1ccc(-c2nnc3n2NC(c2ccc4c(c2)OCO4)S3)cc1 (configuration not stated),-3.32%
23,c1ccc(CNc2ncnc3[nH]ncc23)cc1,-0.7%
